From PubChem
An excerpt weighted towards active compounds, which were near 21% of everything screened.
ELG1 repair inh: inhibitors of ELG1-dependent DNA repair in HEK293T cells | Potency, µM (doses to about 46.1 µM), most hits filed as inhibitors | actives 2.3% (n = 330,000) | HEK293T ELG1-luciferase reporter, luminescence, 16 h; DNA damage induced by 5-fluorouridine; further: nearly all actives have a fitted effect of over 55% in size
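Quantitative HTS, concentration-response format. 2,000 cells/well co-treated with 5-fluorouridine and compound, 16 hr in 5% CO2 at 37 °C; ONE-Glo luminescence read after 30 min.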
DT40 TDP1 CPT: DT40-hTDP1 cell growth loss with CPT; chicken DT40 Tdp1-/-;hTDP1 cells + 20 nM CPT, ATP luminescence, 48 h; Potency, µM (series often up to 46.2 µM), hits mostly inhibitors; actives 12% (n = 420,000); further: nearly all actives have a fitted effect of over 55% in size
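Chicken DT40 Tdp1-/- cells complemented with human TDP1, 400 cells/well, exposed to compounds plus 20 nM camptothecin for at least 48 h at 37 C; viability read as ATP content by CellTiter-Glo luminescence.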
TDP1 cell noCPT: qHTS for Inhibitors of human tyrosyl-DNA phosphodiesterase 1 (TDP1): qHTS in cells in absence of CPT. AID 686978, 2013. Potency, µM (titrated, usually from 46.2 µM), hits mostly inhibitors. DT40 Tdp1-/- hTDP1 cells, no CPT, ATP luminescence, 48 h. actives 15% (n = 420,000); further: nearly all actives have a fitted effect of over 55% in size
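No-CPT arm: Tdp1-/-;hTDP1 DT40 cells (400/well) plus compounds, incubated ≥48 hr at 37 °C. Readout CellTiter-Glo luminescence.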
Gal4-VP16 FLuc: inhibits Gal4-VP16 luciferase reporter, ROR gamma counter-screen; Drosophila S2 Gal4-VP16 UAS-luciferase, luminescence, 20 h; Potency, µM (highest dose often 53.6 µM), most hits filed as inhibitors; actives 3.5% (n = 310,000);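 further: Gal4-VP16 expression switched on by copper sulfate through the metallothionein promoter; nearly all actives have a fitted effect of over 50% in size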
RORgamma inh: ROR gamma (mouse) transcription inhibition. Drosophila S2 Gal4-RORgamma UAS-luciferase reporter, 20 h. Potency, µM (titrated, usually from 53.6 µM), actives largely listed as inhibitors. actives 5.4% (n = 310,000). AID 2551; further: nearly all actives have a fitted effect of over 60% in size
Target sequence (P51450 whole entry, looked up, the tested form may be a part): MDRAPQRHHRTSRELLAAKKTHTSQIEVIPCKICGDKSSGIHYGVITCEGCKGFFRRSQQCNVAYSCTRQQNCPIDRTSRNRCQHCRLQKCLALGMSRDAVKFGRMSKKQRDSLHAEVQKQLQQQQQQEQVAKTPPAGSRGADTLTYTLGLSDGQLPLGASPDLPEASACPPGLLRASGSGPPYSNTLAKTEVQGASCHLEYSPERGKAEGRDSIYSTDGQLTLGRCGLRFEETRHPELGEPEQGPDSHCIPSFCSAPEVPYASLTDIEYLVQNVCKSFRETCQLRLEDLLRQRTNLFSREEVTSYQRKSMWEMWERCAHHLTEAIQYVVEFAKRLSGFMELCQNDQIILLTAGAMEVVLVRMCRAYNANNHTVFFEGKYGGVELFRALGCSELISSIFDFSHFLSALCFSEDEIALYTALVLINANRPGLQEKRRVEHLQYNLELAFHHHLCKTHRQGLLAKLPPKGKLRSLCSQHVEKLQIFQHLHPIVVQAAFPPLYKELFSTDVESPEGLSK
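In this cell-based reporter format, copper sulfate (700 uM final) drives Gal4–ROR gamma fusion expression from a metallothionein promoter in Drosophila Schneider cells; compounds preincubated 1 hr, reporter read after 20 hr at ambient temperature.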
IL1B secr inh: blocks inflammasome-driven IL-1 beta release; actives 4.7% (n = 360,000); THP-1 LPS/ATP IL-1B secretion, AlphaLISA, 16 h; hits give low values; activity change, % at 57.5 µM; in the data active means activity change below about -50%; inconclusive means mostly about -30% to -49%
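Secreted IL-1B measured by AlphaLISA bead assay after 16 h compound exposure of THP-1 cells; compounds (final up to 57.5 uM) added 1 h before LPS (250 ng/mL) and ATP (1.25 mM) stimulation; lower signal means less secretion.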
Numbers stand for hits; n = inactive; u = inconclusive; x = no result given; [ ] = another dose, or the depositor's remark. Unless noted, the call rests on the fitted dose curve; in most records, active means well fitted curve in the direction sought with a large enough effect; inconclusive means small, poorly fitted or top-dose-only effect, or another doubt; inactive means no such curve, though single readings can be large; an effect the other way counts as inactive or inconclusive.

SMILES	ELG1 repair inh	DT40 TDP1 CPT	TDP1 cell noCPT	Gal4-VP16 FLuc	RORgamma inh	IL1B secr inh
Cc1cccc(NC(=O)COC(=O)Cc2cccc(C(F)(F)F)c2)c1C	n	n	n	n	n	n
CCCNC(=O)Cn1c(=O)oc2cc(S(=O)(=O)N3CCCC3)ccc21	n	n	n	n	n	n
COc1ccc(-c2cn[nH]c2-c2ccc(O)cc2O)cc1OC	n	n	u	n	n	n
CC1=C(C(=O)Nc2cccc(C(=O)NC(C)c3ccccc3)c2)SCCO1 (stereo not given)	n	u	16.4µM	n	n	n
COc1ccccc1CNC(=O)C1CCN(S(=O)(=O)c2ccc(N3CCCC3=O)cc2)CC1	n	n	u	n	n	n
CC(C)c1ccc(NC(=O)c2cnc3sc(N4CCCC4)nn3c2=O)cc1	x	2.9µM	2.1µM	x	x	x
COc1cc(OC)cc(C(=O)N[C@H](C(=O)Nc2nc(-c3ccc(F)c(F)c3)cs2)C(C)C)c1	n	u	u	n	n	n
O=C(CNS(=O)(=O)c1ccc(F)cc1)N1CCOCC1	n	n	n	n	n	n
O=C(NN=C1CCN(Cc2ccccc2)CC1)c1ccccc1O	n	n	n	u	10µM	n
C[C@H](O)Cn1cnc2c1c(=O)n(C)c(=O)n2C	x	x	x	n	n[2.98 µM]	x
O=C(NCCN1CCC(n2c(=O)[nH]c3ccccc32)CC1)c1ccccc1C(F)(F)F	x	u	u	x	x	n
COc1ccc(CN(C)Cc2cc(=O)oc3cc(C)c(C(C)C)cc23)cc1OC	18.3µM	u	u	n	n	-57.7
CCOC(=O)c1ccc(-c2ccc(CO)o2)cc1	u	n	n	u	11µM	n
O=[N+]([O-])c1ccc(/C=[N+](\[O-])[C@@H]2CCCC[C@@H]2/[N+]([O-])=C/c2ccc([N+](=O)[O-])o2)o1	u	7.31µM	10.3µM	u	n	-92.3
CSc1ccc(-c2nc3cccc(C)n3c2Nc2ccc3c(c2)OCO3)cc1	x	u	18.4µM	x	x	x
CS(=O)(=O)c1ccc2nc(NC(=O)Cc3ccccc3)sc2c1	n	n	n	n	n	n
O=C(CSc1ccc(-c2ccccn2)nn1)Nc1cccc(F)c1	n	u	18µM	n	n	n
COC(=O)N/N=C/c1c[nH]c2ccccc12	n	n	n	n	n	n
CCS(=O)(=O)c1ncc(Cl)c(C(=O)NCc2ccc(OC)cc2)n1	x	1.64µM	n	x	x	x
COc1cccc(-n2cc(C(=O)NC(C)C)c3ccccc3c2=O)c1	u	n	n	n	n	n
CC1CCN(C(=O)c2ccc(SCc3ccccc3F)c([N+](=O)[O-])c2)CC1	n	n	u	n	n	-60
Cc1ccc(Nc2ncnc3sc4c(c23)CCC(C)C4)cc1C (stereo not given)	x	n	n	x	x	x
OC(COc1ccc2cc(Br)ccc2c1)CN1CCN(c2ccccn2)CC1 (stereo not given)	n	u	u	n	n	n
Cc1cc(=O)oc2cc(OCC(=O)Nc3c(C(C)C)cccc3C(C)C)ccc12	x	u	13µM	x	x	x
CC[C@H](C)[C@H](NC(=O)[C@H](C)NC(=O)CNC(=O)[C@H](CCCCN)NC(=O)[C@H](CC(N)=O)NC(=O)[C@H](CO)NC(=O)CN)C(=O)N[C@H](C(=O)NCC(=O)N[C@@H](CC(C)C)C(=O)N[C@@H](CCSC)C(=O)O)[C@@H](C)CC	x	x	x	n	n	x
SMILES	ELG1 repair inh	DT40 TDP1 CPT	TDP1 cell noCPT	Gal4-VP16 FLuc	RORgamma inh	IL1B secr inh
Cc1ccc2nccc(C(=O)N3CCCC(N4CCN(c5ccc(F)cc5)CC4)C3)c2c1 (stereo not given)	n	u	u	n	n	n
C[C@@H](c1ccccc1)N1C[C@@H](COCc2ccccc2)Oc2cc(N3CC[C@H](N(C)C)C3)ccc2S1(=O)=O	x	n	n	x	x	n
COc1cc(F)ccc1-c1csc(C(C)(NC(C)=O)c2ccccc2)n1 (stereo not given)	x	12µM	5.2µM	x	x	n
Cc1cccn2c(=O)c3cc(C(=O)NC(C)c4ccccc4)c(=N)n(CCOCCO)c3nc12 (stereo not given)	x	23.1µM	25.9µM	x	x	x
COc1ccc(C2Nc3ccccc3C(=O)N2c2ccccc2)cc1CSc1ccccn1 (stereo not given)	n	u	u	n	n	n
COc1cc(Cc2nc3ccccc3n2C(C)c2nc3ccccc3[nH]2)cc(OC)c1 (stereo not given)	x	18.4µM	u	x	x	n
Cc1cccc(Nc2ncnc(N)c2[N+](=O)[O-])n1	u	9.2µM	16µM	n	n	n
O=C(NCc1ccc(F)cc1)c1cnc(N2CCOCC2)c2ccccc12	x	u	16.4µM	x	x	x
C=CCNC(=O)c1sc(-c2ccccc2)nc1C	u	n	n	u	u	n
C/C=C/c1ccc(OCC(=O)Nc2cc(OC)c(OC)c(OC)c2)c(OC)c1	15µM	13µM	12µM	n	n	n
CC(C)Cn1c(N)c(C(=O)COC(=O)C2Cc3ccccc3CN2S(C)(=O)=O)c(=O)n(C)c1=O (stereo not given)	9.2µM	6.51µM	5.17µM	x	x	n
O=C1CC(c2cccc(Oc3ccccc3)c2)NC(=O)N1 (stereo not given)	n	n	n	n	n	n
COc1ccccc1Nc1nnc(SCC(=O)NC2CCCC2)s1	n	n	n	x	x	n
Cc1ccc(C(=O)NC(=S)NCC2CCCO2)cc1 (stereo not given)	u	n	u	n	15.8µM	n
C/C(O)=c1/ccc2cccc3nc(C)nc1c23	n	u	u	n	u	-53
COc1cc(OC)cc(N2C(=O)N(Cc3ccc(C(C)(C)C)cc3)c3ccccc3S2(=O)=O)c1	x	u	21µM	x	x	x
COc1ccc(C(=O)Nc2nnc(S(=O)(=O)N(CC(C)C)c3ccccc3)s2)cc1	x	n	n	x	x	x
O=C(CCCN1C(=O)/C(=C/c2cccs2)SC1=S)NNC(=O)c1ccccc1O	n	20.6µM	16.4µM	u	n[10 µM]	n
O=c1cnc2cnc(Nc3ccccc3)nc2n1C[C@H]1CCCO1	x	8.2µM	9.2µM	u	n	x
CCCc1ccc(C(C)NC(=S)NCc2ccc(F)cc2)cc1 (stereo not given)	u	u	u	3.16µM	0.631µM	n
Cc1ccc2nc(-c3cc(NC(=O)/C=C/c4ccccc4)ccc3Cl)oc2c1	x	23.1µM	16.4µM	x	x	x
Cc1c(C(=O)N2CCCCCC2)sc2ncnc(NCC3CCCO3)c12 (stereo not given)	x	n	n	x	x	x
